# In PubChem BioAssay (NCATS):
# Several values for one entry are separate records, joined by “and”; a condition that tells them apart may be missing. Identical values can stand only once. Inconclusive results are not listed. Values without a mark were called inactive. Activity calls are given as the source filed them. Calls follow the shape of the dose curve; as a rule, active = well fitted cell-killing curve with a large enough effect; inconclusive = small, poorly fitted or top-dose-only effect, or effect the other way; inactive = no such curve, though single readings can be large or run the other way.
# Assay: Viability qHTS for spleen associated tyrosine kinase inhibitor (SYKi) naive MV4-11 cells (AID 1963823); also: nearly all actives have a fitted effect of over 40% in size
# Settings: MV4-11 AML viability, CellTiter-Glo luminescence, 72 h; series mostly up to 45 µM; viability (% of control): at the top concentration
# Procedure, shortened: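 In this viability screen, compounds acted on SYK inhibitor naive MV4-11 cells for three days (72 hr, 37 C). Remaining viable cells were measured by CellTiter-Glo luminescence following a 10 min room-temperature development.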
# Potency is read from the fitted curve at half-maximal effect.
Compound,viability (% of control),Potency
CC1(C)OC(=O)CC(O)C2(C)C1CC(=O)C1(C)C2C(O)CC2(C)C(c3ccoc3)OC(=O)C3OC321 (centres undefined),74% [at 17.3 µM],
COc1c2c(c(C)c3c1C(=O)OC3)O[C@@]1(C)CCC3(C(C)(C)O)OC(=O)CC[C@]3(C)[C@H]1C2 (some centres undefined),46.2% [at 17.3 µM],
O=c1[nH]cnc2c([C@@H]3N[C@H](CO)[C@@H](O)[C@H]3O)c[nH]c12,65.3%,
COc1cc([C@H]2OC[C@](O)(Cc3ccc(O[C@@H]4O[C@H](CO)[C@@H](O)[C@H](O)[C@H]4O)c(OC)c3)[C@@H]2CO)ccc1O,78.4% [at 17.3 µM],
C[C@H]1CC[C@@H]2N(C1)C[C@@H]1[C@H]([C@@H](O)[C@H](O)[C@]3(O)[C@H]1C[C@@]14OC5(O)[C@@H](C[C@@H](O)[C@@H]31)[C@]4(C)CC[C@@H]5O)[C@]2(C)O,86% [at 17.3 µM],
O=C(Nc1cccc(Nc2nccc(Nc3cccc(C(F)(F)F)c3)n2)c1)C1CC1,,1840 nM (active)
COc1cc2nc(N3CCCC3)nc(NCCCCCN3CCCC3)c2cc1OC,,1300 nM (active)
COc1cc(C2CC(=O)Nc3c2cc(Br)c2ccccc32)cc(OC)c1OC (centres undefined),83.5%,
CC1(C)CC[C@]2(C(=O)O[C@@H]3O[C@H](CO)[C@@H](O)[C@H](O)[C@H]3O)CC[C@]3(C)C(=CCC4[C@@]5(C)C[C@@H](O)[C@H](O)C(CO)(CO)C5CC[C@]43C)C2[C@@H]1O (some centres undefined),79.3% [at 17.3 µM],

# Assay: Viability qHTS for spleen associated tyrosine kinase inhibitor (SYKi) drug resistant MV4-11 cells (AID 1963824); also: nearly all actives have a fitted effect of over 35% in size
# Settings: SYKi-resistant MV4-11 viability, CellTiter-Glo, 72 h; series mostly up to 45 µM; viability, % of control: at the top concentration
# Procedure, shortened: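 SYK-inhibitor-resistant MV4-11 AML cells were seeded at 500 per well onto compound and cultured 72 hours (37 °C, 5% CO2). CellTiter-Glo was then added, and after 10 min at room temperature, luminescence gave viability.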
Compound,Potency,"viability, % of control"
C=C1C(=O)OC2C1CCC1(C)C(O)CC=C(C)C21 (centres undefined),4.61 µM (active),
c1cc(NCCc2c[nH]c3ccccc23)cc(Nc2ccncc2)c1,0.651 µM (active),
C=C[C@@]12COC(=O)C(=C)[C@@H]1[C@@H](O)[C@H](C(=C)C(=O)OC)[C@@H](O)C2,,6.48%
O=C(Nc1nc2ccccc2n1CCc1ccccc1)c1ccccc1,,2.54%
COc1cc([C@H]2OC[C@@H]3[C@@H](c4ccc(O[C@@H]5O[C@H](CO)[C@@H](O)[C@H](O)[C@H]5O)c(OC)c4)OC[C@]23O)ccc1O,,84.1% [at 17.3 µM]
CCOc1cc2ncc(C#N)c(Nc3ccc(OCc4ccccn4)c(Cl)c3)c2cc1NC(=O)/C=C/CN(C)C,224 nM (active) and 525 nM (active),
Cc1ccc(C)c(NC(=O)CNS(=O)(=O)c2ccc3[nH]c(=O)oc3c2)c1,,92.2%
C=C1[C@@H](OC(C)=O)CC[C@@]2(C)[C@@H](OC(C)=O)[C@H](OC(C)=O)C3=C(C)C[C@H](OC(=O)C(C)CC)[C@@H]([C@@H](OC(C)=O)[C@H]12)C3(C)C (some centres undefined),1.22 µM (active),
C=C1C(=O)O[C@@H]2[C@H]1CC[C@H](C)[C@]1(CCC(=O)O1)C2(C)O (some centres undefined),6.51 µM (active),
CCC(C)n1cc(C)c2c(C(=O)NCc3c(C)cc(C)[nH]c3=O)cc(-c3ccc(N4CCNCC4)nc3)cc21 (centres undefined),18.4 µM (active),
O=C1NC(=O)c2cc(Nc3ccc(F)cc3)c(Nc3ccc(F)cc3)cc21,1.03 µM (active),
C[C@@H]1C/C=C/C=C\C=C\C=C\[C@H](O[C@@H]2O[C@H](C)[C@@H](O)[C@H](N)[C@@H]2O)C[C@@H]2O[C@](O)(C[C@@H](O)C[C@H]3O[C@@H]3/C=C/C(=O)O1)C[C@H](O)[C@H]2C(=O)O,,74.8% [at 17.3 µM]
COc1cc(C)c(C(=O)Oc2cc(C)c(C(=O)Oc3cc(C)c(C(=O)NC(C)C(=O)O)c(O)c3)c(O[C@@H]3O[C@H](CO)[C@@H](O)[C@H](O)[C@H]3OC(C)=O)c2)c(OC)c1 (some centres undefined),,80.3% [at 17.3 µM]
CC(C)=CC/C=C(\C)[C@H]1CC[C@]2(C)[C@@H]1[C@H](O)C[C@@H]1[C@@]3(C)CC[C@H](O)C(C)(C)[C@@H]3[C@@H](O[C@@H]3O[C@H](CO)[C@@H](O)[C@H](O)[C@H]3O)C[C@]12C,,69.8%
COc1cc(CCO)ccc1O[C@@H]1O[C@H](CO)[C@@H](O)[C@H](O)[C@H]1O,,104%
CC1CCC2(C)C(CC(O)C(O)C23CO3)C1(C)CCC1=CC(O)OC1=O (centres undefined),,86.5%
CC1(C)C2CCC1(C)C(OC(=O)C(O)(CC(=O)O)CC(=O)O)C2 (centres undefined),,97.6%
COc1ccc(CCC(=O)c2c(O)cc(O[C@@H]3O[C@H](CO)[C@@H](O)[C@H](O)[C@H]3O[C@@H]3O[C@@H](C)[C@H](O)[C@@H](O)[C@H]3O)cc2O)cc1O,,94.9%
CC(=O)C12OC(C)(C)OC1CC1C3CCC4=CC(=O)C=CC4(C)C3(F)C(O)CC12C (centres undefined),,96.7%
CCn1c(-c2nonc2N)nc2c(C#CC(C)(C)O)ncc(OCC3CCCNC3)c21 (centres undefined),8.2 µM (active),
